Source: PubChem BioAssay

Experiment: caspase-8 TRAIL sensitization, hit retest, confirmation, cell-based, NB7+caspase-8, with/without TRAIL, luminescence panel (AID 651596)
Settings: NB7 neuroblastoma + caspase-8, without TRAIL, luminescence viability, without TRAIL, mean of runs, at 10 µM

Compound	activity [%]
C=C(C)CSc1nnc2n(Cc3ccccc3)c(=O)c3c4c(sc3n12)CCC4	90
N/C(=N\OC(=O)c1ccc([N+](=O)[O-])cc1Cl)c1ccccn1	87.3
Cc1cccc(-n2ncc3c(NC4CCCCC4)ncnc32)c1	54.5
CCCCCCCCOC(=O)c1cc([N+](=O)[O-])c(Sc2ncnc3nc[nH]c23)c([N+](=O)[O-])c1	62
Cc1cc(C)n2nc(C(=O)Nc3ccc4c(c3)OCCO4)nc2n1	47.2
COc1cc(/C=N/Nc2nn3cnnc3c3ccccc23)cc(OC)c1OC	76.2
COc1cccc(N=c2oc3ccc(OC)cc3cc2-c2nc3ccccc3[nH]2)c1	18.1
Cc1csc(NC(=O)c2ccc(OCC3CCCO3)cc2)n1 (stereo not drawn)	64.9
Clc1ccc(OCc2nn3c(C4CCCCC4)nnc3s2)cc1	71.2
O=C(CCl)Nc1ccccc1Sc1ccccc1	87.8
COc1ccccc1-c1cc2nc(-c3ccccc3)cc(N3CCN(C(=O)c4ccoc4)CC3)n2n1	62.7
CC(C)NC(=O)c1ccc2c3n(nc2c1)-c1ccccc1CO3	95.5
Cc1ccc(C(=O)OCn2ncc(Cl)c(Cl)c2=O)cc1	100
CCOC(=O)c1sc(N(Cc2ccccc2)C(=O)CCl)nc1C	76.5
Cc1ccc2sc(NC(=O)CSc3nc(C)cc(C)c3C#N)nc2c1	57.3
COc1ccc2[nH]c3c(NCCC4=CCCCC4)ncnc3c2c1	44.1
COc1cc2c(cc1NC(=O)c1cccc([N+](=O)[O-])c1)oc1ccccc12	-9.4
Nc1nc(N)c2cc(S(=O)(=O)c3cccc(C(F)(F)F)c3)ccc2n1	76.5
